Screening results as filed in PubChem BioAssay.
In the library only some 9% were active in any assay of this set; here they are far more common.
ALDH1A1 inh: blocks purified human ALDH1A1 activity | actives 7.3% (n = 220,000) | Purified ALDH1A1, NADH fluorescence, propionaldehyde substrate | P00352 | AID 1030 | Potency, µM (top dose mostly 75.3 µM), without a hit: at the highest dose activity, negative = inhibition, actives largely listed as inhibitors; active = well fitted inhibition curve with a large enough effect, not every such curve was filed as active; inconclusive = small, poorly fitted or top-dose-only effect, or another doubt; inactive = no such curve, though single readings can be large or run the other way;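 note: plate controls were no enzyme wells and a reference inhibitor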
Target sequence (P00352 whole entry, looked up): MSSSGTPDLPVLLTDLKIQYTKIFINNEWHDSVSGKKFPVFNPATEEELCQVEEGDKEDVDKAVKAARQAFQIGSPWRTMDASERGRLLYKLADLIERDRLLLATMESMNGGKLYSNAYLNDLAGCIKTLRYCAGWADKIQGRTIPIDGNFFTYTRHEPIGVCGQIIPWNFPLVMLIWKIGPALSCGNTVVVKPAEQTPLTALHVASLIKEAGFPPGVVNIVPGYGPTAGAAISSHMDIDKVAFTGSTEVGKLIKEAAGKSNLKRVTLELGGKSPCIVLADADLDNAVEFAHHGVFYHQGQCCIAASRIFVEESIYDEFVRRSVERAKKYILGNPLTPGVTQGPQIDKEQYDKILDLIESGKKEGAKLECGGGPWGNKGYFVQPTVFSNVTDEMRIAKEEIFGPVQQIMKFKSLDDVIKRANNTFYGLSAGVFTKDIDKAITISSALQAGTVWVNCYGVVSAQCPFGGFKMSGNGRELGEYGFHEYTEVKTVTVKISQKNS
LMNA splice mod: LMNA splicing modulation; Potency, µM (top dose mostly 46.1 µM), for the others: at the highest dose ratio change, negative = inhibition, hits mostly inhibitors; HeLa LMNA splicing GFP/RFP minigene ratio, 48 h; actives 0.01% (n = 200,000); active = well fitted inhibition curve with a large enough effect in the signal ratio, with a control signal flat, not every such curve was filed as active; inconclusive = small, poorly fitted or top-dose-only effect, or effect the other way, or a change in a side signal; the % refers to the signal ratio
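S3 HeLa cells stably expressing lamin A-EGFP splicing minigene plus DsRed2, 600 cells/well, 48 h compound exposure at 37C. Laser-scanning cytometry; analysed as GFP (500-530 nm)/RFP (575-640 nm) total intensity ratio; 0.5% DMSO vehicle.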
KinaseGlo FLuc: Kinase-Glo luciferase inhibition (counter-screen); Kinase-Glo luciferase, ATP luminescence, 8 min; actives 0.28% (n = 200,000); Q27757; AID 1379; Potency, µM (doses to about 38.3 µM), without a hit: at the highest dose activity change, negative = inhibition, usual class: inhibitors; note: nearly all actives have a fitted effect of over 60% in size
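Inhibition of Kinase-Glo luciferase light generation was assessed at 10 uM ATP in pH 7.2 imidazole buffer, with luminescence measured after eight minutes at ambient temperature.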
IMPase Li inh: cell-permeable IMPase inhibitors with lithium potentiation | Potency, µM (titrated, usually from 59.4 µM), without a hit: at the highest dose activity, negative = IMPase inhibition, most hits filed as inhibitors | actives 0.35% (n = 210,000) | CHO-M1 cells, IP1 TR-FRET (IP-One), carbachol + lithium | AID 1457;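 note: IP1 builds up when IMPase is blocked and the TR-FRET signal falls; plate controls were basal vehicle for no effect and high inhibitor control for full effect; nearly all actives have a fitted effect of over 50% in size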
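Steps: plate 2000 CHO-M1 cells per well and culture 16–30 h; add compound and lithium; incubate 30 min, 37C; add d2-IP1 tracer and Eu cryptate anti-IP1 antibody in lysis buffer; read after 10 min at room temperature.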
HPGD block: inhibitors of human 15-hydroxyprostaglandin dehydrogenase (HPGD). purified HPGD, NADH fluorescence kinetic, PGE2 substrate. AID 894. P15428. actives 4.3% (n = 150,000). Potency, µM, for the others: at the highest dose activity change, negative = inhibition, actives largely listed as inhibitors; active = well fitted inhibition curve with a large enough effect, not every such curve was filed as active; inconclusive = small, poorly fitted or top-dose-only effect, or another doubt; inactive = no such curve, though single readings can be large or run the other way
Target sequence (P15428 whole entry, looked up): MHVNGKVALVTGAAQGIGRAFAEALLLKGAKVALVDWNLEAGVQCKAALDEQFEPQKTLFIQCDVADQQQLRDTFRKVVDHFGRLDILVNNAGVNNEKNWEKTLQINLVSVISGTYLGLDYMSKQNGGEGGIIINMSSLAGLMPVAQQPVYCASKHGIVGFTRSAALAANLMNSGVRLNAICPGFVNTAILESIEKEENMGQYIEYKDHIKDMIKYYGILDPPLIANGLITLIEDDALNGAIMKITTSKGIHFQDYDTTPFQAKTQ
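NADH formation kinetics: reaction with 30 uM PGE2 and 1 mM NAD+ (final), 20 nM enzyme, Tris-HCl pH 8 with Tween 20, after 15 min compound preincubation at room temperature. Fluorescence change, last versus first of five reads.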
* = called active by the depositor; ! = a repeat was not active; [ ] = dose if it differs, or a comment. Unless noted, calls come from the whole dose curve; as a rule, active = well fitted curve in the direction sought with a large enough effect; inconclusive = small, poorly fitted or top-dose-only effect, or another doubt; inactive = no such curve, though single readings can be large; an effect the other way counts as inactive or inconclusive. Unless noted, % is set by controls: 0 for no effect and ±100 for the full control effect; potency is the fitted concentration of half-maximal effect.

`CN(C)/N=C/c1c(O)ccc2ccccc12` gave ALDH1A1 inh -2.3%, LMNA splice mod 12.1%, KinaseGlo FLuc -4.0%, IMPase Li inh 22.8%[38.3 µM] and HPGD block 31.6µM*.
For COc1ccc2c(CC#N)c[nH]c2c1 the results were ALDH1A1 inh 5.4%, LMNA splice mod -1.6%, KinaseGlo FLuc -2.3%, IMPase Li inh 9.6%[38.3 µM] and HPGD block -11.8%.
Screening O=C(COC(=O)c1ccc(S(=O)(=O)N2CCCCC2)cc1)NCc1ccco1 returned ALDH1A1 inh -5.8%, LMNA splice mod -8.7%[46 µM], KinaseGlo FLuc 2.5% and IMPase Li inh 0.9%.
`COC(=O)c1sc(NC(=O)c2cc(-c3ccccc3)nc3ccccc23)c(C#N)c1C` gave ALDH1A1 inh 14.1µM*, LMNA splice mod inconclusive, KinaseGlo FLuc 0.5%, IMPase Li inh 14.9%[38.3 µM] and HPGD block 3.55µM*.
For COc1ccc(OCCC(=O)N2CCOCC2)cc1 the results were ALDH1A1 inh 8.1%, LMNA splice mod 2.6%[46 µM], KinaseGlo FLuc -1.1% and IMPase Li inh 3.5%.
`O=C(CCl)Nc1cccn2ncnc12` gave ALDH1A1 inh 3.16µM*, LMNA splice mod -10.1%, KinaseGlo FLuc -8.6%, IMPase Li inh 28.5%[38.3 µM] and HPGD block -5.3%.
Cc1cc(C)nc(NC(=O)C(c2ccccc2)c2ccccc2)c1 was read as ALDH1A1 inh 14.1µM*, LMNA splice mod -0.8%, KinaseGlo FLuc 1.0%, IMPase Li inh 13.2% and HPGD block -1.0%.
For O=C(COc1cccc(Cl)c1)NNC(=S)Nc1ccccc1 the results were ALDH1A1 inh 14.9%, LMNA splice mod -3.3%, KinaseGlo FLuc 2.9%, IMPase Li inh -14.2% and HPGD block -17.3%.
Screening O=C(NCc1cn2ccsc2n1)c1c(F)cccc1Cl returned ALDH1A1 inh 1.2%, LMNA splice mod -3.0%, KinaseGlo FLuc 3.1%, IMPase Li inh 22.4%[38.3 µM] and HPGD block 8.91µM*.
C=CCSC1=NC(N)=C(C#N)C2(CCCCC2)C1C(N)=O (stereo not given) was read as ALDH1A1 inh inconclusive, LMNA splice mod 8.1%, KinaseGlo FLuc -2.0%, IMPase Li inh 4.4%[38.3 µM] and HPGD block -10.1%.
For COc1ccc(S(=O)(=O)N2CCN(C(=S)NC3CCCCC3)CC2)cc1 the results were ALDH1A1 inh -7.0%, LMNA splice mod inconclusive, KinaseGlo FLuc 1.7% and IMPase Li inh 6.4%.
`O=S(=O)(Cc1ccc(Cl)cc1)NCc1cccnc1` gave ALDH1A1 inh 7.1%.
Screening Cc1cc(C(=O)Nc2nc(C)c(C(=O)N(C)C)s2)ccc1[N+](=O)[O-] returned ALDH1A1 inh 10.1%, LMNA splice mod -3.1%, KinaseGlo FLuc -3.7%, IMPase Li inh 0.6% and HPGD block -6.2%.
For O=C(CN(C1CCCCC1)S(=O)(=O)c1ccc(F)cc1)NCc1ccncc1 the results were ALDH1A1 inh inconclusive and LMNA splice mod -2.0%.
For O=C(CSc1nnnn1-c1ccccc1)c1ccco1 the results were ALDH1A1 inh inconclusive, LMNA splice mod 3.5%[46 µM], KinaseGlo FLuc 1.0% and IMPase Li inh 5.2%.
`O=C(NCC1CCCO1)c1cccc(Br)c1` (stereo not given) gave ALDH1A1 inh 7.2%, LMNA splice mod -0.8%, KinaseGlo FLuc 3.0%, IMPase Li inh 14.4%[38.3 µM] and HPGD block 25.1µM*.
For O=C(NC(=S)Nc1ccccc1)c1csnn1 the results were ALDH1A1 inh 7.94µM*, LMNA splice mod 9.0%, KinaseGlo FLuc 0.1%, IMPase Li inh -1.5%[38.3 µM] and HPGD block -29.4%.
CC1=Nc2ccccc2N=C(NC(=O)c2ccccc2)C1c1ccccc1 (stereo not given) was read as ALDH1A1 inh inconclusive, KinaseGlo FLuc -0.5% and IMPase Li inh 15.2%.
For N#Cc1c(Cl)c(Cl)c2nnc(-c3ccc(Br)cc3)n2c1Cl the results were ALDH1A1 inh inconclusive, LMNA splice mod 10.7%, KinaseGlo FLuc -0.6%, IMPase Li inh 5.9%[38.3 µM] and HPGD block 12.6µM*.
Screening COc1cccc(-n2nnnc2SCC(=O)Nc2cccc(NC(C)=O)c2)c1 returned ALDH1A1 inh 7.08µM*, LMNA splice mod inconclusive, KinaseGlo FLuc 2.3%, IMPase Li inh 13.7%[38.3 µM] and HPGD block -21.1%.
Screening NC(=O)c1ccccc1N/C=C/C(=O)c1ccc(F)cc1 returned ALDH1A1 inh inconclusive, LMNA splice mod 12.2%, KinaseGlo FLuc 7.94µM*, IMPase Li inh -10.1%[38.3 µM] and HPGD block -20.9%.
For COc1ccc(S(=O)(=O)Nc2ccc(Cl)cn2)c(C)c1C the results were ALDH1A1 inh 12.6µM*, LMNA splice mod inconclusive, KinaseGlo FLuc 6.5%, IMPase Li inh 7.5% and HPGD block -29.7%.
For CC1CCN(c2c(NCc3ccc(C(=O)N4c5ccccc5CC4C)cc3)c(=O)c2=O)CC1 (stereo not given) the results were ALDH1A1 inh -11.2%, LMNA splice mod inconclusive, KinaseGlo FLuc 2.3%, IMPase Li inh 15.4% and HPGD block 12.6µM*.
`COc1ccc(NCC(=O)Nc2ccc(C#N)cc2)cc1Cl` gave ALDH1A1 inh 10µM*, LMNA splice mod 0.4%, KinaseGlo FLuc 7.3%, IMPase Li inh 5.3%[38.3 µM] and HPGD block -15.6%.
Screening Cc1ccc(OCCCN2C(=O)C(=O)c3cc(C)ccc32)cc1 returned ALDH1A1 inh 0.1µM*, KinaseGlo FLuc -0.5% and IMPase Li inh 11.6%.
`Cc1nn(CCc2n[nH]c(=S)n2C2CCCCC2)c(C)c1Br` gave ALDH1A1 inh 20µM*, LMNA splice mod 8.1%, KinaseGlo FLuc -2.3%, IMPase Li inh -2.8%[38.3 µM] and HPGD block 25.1µM*.
For O=C(c1ccccc1F)N1CCN(c2ccc([N+](=O)[O-])c(NCc3cccnc3)c2)CC1 the results were ALDH1A1 inh 7.94µM*.
COc1c(-c2ccccc2)oc2c(ccc3occc32)c1=O was read as ALDH1A1 inh inconclusive, KinaseGlo FLuc 1.9%, IMPase Li inh 10.0% and HPGD block inconclusive.
For COc1ccc(S(=O)(=O)c2nnn(-c3cccc(Cl)c3)c2N)cc1 the results were ALDH1A1 inh 5.3%, LMNA splice mod 2.8%[46 µM], KinaseGlo FLuc -2.0% and IMPase Li inh -1.1%.
Screening COC(=O)C(CC(C)C)NC(=O)c1ccc([N+](=O)[O-])c(C)c1 (stereo not given) returned ALDH1A1 inh -0.5%, LMNA splice mod -2.6%, KinaseGlo FLuc -2.8%, IMPase Li inh -4.4%[38.3 µM] and HPGD block -7.2%.
For Cn1c(C(=O)NCC2CCCO2)cc2oc3ccccc3c21 (stereo not given) the results were ALDH1A1 inh -6.7%, LMNA splice mod inconclusive, KinaseGlo FLuc -5.4%, IMPase Li inh 10.3%[38.3 µM] and HPGD block 1.41µM*.
Screening C/C(=N/NC(=O)CSc1nc2ccccc2n1C)c1ccncc1 returned ALDH1A1 inh 10µM*, KinaseGlo FLuc 2.2% and IMPase Li inh 34.6%.
Cc1ccc(N2CCN(C(=O)c3ccccc3Br)CC2)c(C)c1 was read as ALDH1A1 inh inconclusive, LMNA splice mod inconclusive, KinaseGlo FLuc 0.0%, IMPase Li inh 9.3%[38.3 µM] and HPGD block 25.1µM*.
Screening O=C(Nc1cccc(F)c1)N1CCCC2(CCN(C(=O)c3cnccn3)CC2)C1 returned ALDH1A1 inh inconclusive, KinaseGlo FLuc 0.5%, IMPase Li inh 8.5% and HPGD block -9.3%.
